According to PubChem BioAssay (NCI):
Values joined by “and” are separate entries in the source; they are usually repeats but may differ in a detail not shown here. Equal entries are not always repeated. This is part of a sample that, as a whole, favours compounds with a hit. Of some 83,000 tested, about 20% had one in any assay.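 Compound tested at a single concentration for 48 hours in 96-well plates; a percent growth value below 10 was scored as active.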 More than one record can exist for a structure, and the calls need not agree. Active and inactive are the calls of the source.

system: SK-MEL-28 melanoma; test: NCI-60 one-dose screen, 48 h (100 = growth as untreated, 0 = no growth, -100 = all killed); conditions: 10 µM
Procedure: Growth inhibition of the SK-MEL-28 human tumor cell line is measured as a screen for anti-cancer activity. Cells are grown in 96 well plates and exposed to the test compound for 48 hours. Compounds are tested at a single concentration, which is 10^-5 M for most compounds. The reported endpoint is percent growth (GI% or GIPRCNT), where numbers from 0 - 100% represent growth inhibition, and numbers from -100% - 0 represent cell death. For example, a value of 40 represents 60% growth inhibition. A value of 0 means no net growth occurred over the course of the experiment. A value of -40 indicates 40% of cells at the beginning of the experiment died by the end of the experiment. A value of -100 means all cells are dead at the end of the experiment.
NCI-60 Human Tumor Cell Lines Screen was performed using the standard one-dose NCI protocol, which is described in more detail at https://dtp.cancer.gov/discovery_development/nci-60/default.htm.
Compounds with GIPRCNT values below 10 were considered active. Activity score was based on GIPRCNT using the following formula: […]
Score is 0 for GIPRCNT values of 100 or above, 50 for GIPRCNT values of 0, and 100 for GIPRCNT values of -100.

Structure (SMILES) | growth
CC(C)(C)c1cc(NC(=O)Cc2ccc(-c3cnc4cc(-c5cnn(CCN6CCOCC6)c5)ccc4n3)cc2)no1 | 29.4% (inactive)
O=C(O)c1sccc1O | 101% (inactive)

same assay, conditions: 10 µM unless noted

Structure (SMILES) | growth
Nc1ccccc1Nc1ccccc1 | 109% (inactive) and 101% (inactive)
CCCCCn1sc(=O)n(Cc2ccc(CNC(=O)C(C)c3ccc(CC(C)C)cc3)cc2)c1=O (stereo not given) | 107% (inactive) and -52.5% (active)
C#CCN(C)Cc1ccccc1 | 111% (inactive) and 114% (inactive)
O=C(c1ccc(Cl)cc1)C(NCCO)c1ccc(Cl)cc1 (stereo not given) | 111% (inactive) and 105% (inactive)
Cc1ccc(S(=O)(=O)NCN2C(=O)c3ccccc3C2=O)cc1 | 111% (inactive)
NC(=O)C1CC2C=CC1C2 (stereo not given) | 104% (inactive) and 101% (inactive)
CN1CCN(C2CCN(C(=O)Nc3cc(Oc4ccc(NC(=O)C5(C(=O)Nc6ccc(F)cc6)CC5)c(F)c4)ccn3)CC2)CC1 | -91.6% (active) and 94.3% (inactive)
Nc1n[nH]c(=S)n1-c1ccc(Cl)cc1 | 101% (inactive)
CC1CCCC(=O)O1 (stereo not given) | 99.5% (inactive) and 113% (inactive)
Cc1cc(C)c(N)c(Br)c1 | 110% (inactive) and 102% (inactive)
OC1CCC(Oc2cccc3cnc(Nc4ccc5nc[nH]c5c4)nc23)CC1 (stereo not given) | 5.62% (active) and 66.4% (inactive)
OCCN1CCN(CCCN2c3ccccc3Sc3ccc(Cl)cc32)CC1 | -33.9% (active) and 56.1% (inactive)
O=C(O)CCCCc1ccc([N+](=O)[O-])cc1 | 113% (inactive) and 107% (inactive)
NC(=O)NO | 107% (inactive) and 45.5% (inactive)
CNC(=O)c1ccc(C)c(-n2c(C)cc(OCc3ccc(F)cc3F)c(Br)c2=O)c1 | 104% (inactive) and 97.9% (inactive)
CCN(CC)CCCC(C)Nc1cnc(C(=O)Nc2cc(F)cc3cccnc23)cn1 (stereo not given) | 63.2% (inactive) and 22.7% (inactive)
Cc1nn(-c2ccc(Cl)cc2)c2ncnc(N/N=C/c3ccccc3O)c12 | 25.2% (inactive) and 14.5% (inactive)
CC1=NN(c2ccccc2)C(=O)C1C(=O)c1ccccc1 (stereo not given) | 101% (inactive)

Structure (SMILES) | growth
O=C(O)C1C2C=CC(C2)C1C(=O)O (stereo not given) | 105% (inactive) and 49.8% (inactive) and 109% (inactive)
O=C(Oc1cccc(OC(=O)c2ccccc2)c1)c1ccccc1 | 115% (inactive) and 100% (inactive)
CCCCCCCCCCCCCCCCOc1ccc(C)cc1 | 111% (inactive)
COc1ccccc1C(C)=O | 121% (inactive) and 106% (inactive)
COc1ccccc1/C=N\N=C(N/N=C/c1ccccc1OC)N/N=C/c1ccccc1OC | 78.8% (inactive) and 64.5% (inactive)
O[C@H](c1cc(C(F)(F)F)nc2c(C(F)(F)F)cccc12)[C@@H]1CCCCN1 | 94.4% (inactive) and 88.8% (inactive)
O=C1C2=C(C(=O)c3ccccc31)C(O)(S(=O)(=O)O)C(O)(S(=O)(=O)O)C1N=CC=CC21 (stereo not given) | 89.2% (inactive) and 73% (inactive)
CCOC(=O)Nc1nc2ccccc2[nH]1 | 109% (inactive) and 32.6% (inactive)
CCN(CC)CCCC(C)Nc1ccnc2cc(Oc3ccccc3)ccc12 (stereo not given) | 1.01% (active) and 85.5% (inactive)
COc1ccc2cc3[n+](cc2c1OC)CCc1cc2c(cc1-3)OCO2 | 94% (inactive)
N/C(=N\N=C\c1ccc2c(c1)OCO2)N/N=C\c1ccc2c(c1)OCO2 | 112% (inactive) and 45.6% (inactive)
CC(C)(O)Cn1cc(-c2ccc3nc(OC4CC4)ccc3c2)c2c(N)ncnc21 | 101% (inactive) and 71.5% (inactive)
Cc1ccc(NCSc2ccc(Cl)cc2)cc1 | 86.9% (inactive) and 94.3% (inactive)
COc1ccc(CCN(C)CCCC(C#N)(c2ccc(OC)c(OC)c2)C(C)C)cc1OC (stereo not given) | 106% (inactive) and 99.7% (inactive)
Oc1ccccc1C=NCC1CCC(CN=Cc2ccccc2O)CC1 (stereo not given) | 128% (inactive)
COc1cc(NS(C)(=O)=O)ccc1Nc1c2ccccc2nc2c(C)cccc12 | 21.6% (inactive) and 21% (inactive)
CCOC(=O)Nc1ccc2c(c1)/C(=N\NC(N)=S)c1ccccc1-2 | 50% (inactive) and 75.4% (inactive)
COc1cc2c(c(OC)c1OC)-c1ccc(OC)c(=O)cc1[C@@H](NC(C)=O)CC2 | 64.5% (inactive) and 62.4% (inactive)

same assay, conditions: 30 µM

Structure (SMILES) | growth
CC(C)(C)c1cc(NC(=O)Cc2ccc(-c3cnc4cc(-c5cnn(CCN6CCOCC6)c5)ccc4n3)cc2)no1 | 30.3% (inactive)

same assay, conditions: 100 µM

Structure (SMILES) | growth
O=C(O)c1sccc1O | 28.3% (inactive)
